Test results: PubChem BioAssay AID588726 (The Scripps Research Institute Molecular Screening Center, 2011)
Screen size: about 360,000 compounds; about 8,200 (2.3%) were called active. Only a selection was taken, and actives are over-represented in it overall. Values without a mark were called inactive. Cut-off read from the data, not from the text of the source: active = inhibition above about 27%; inactive = the rest.

molecular target: Fructose-bisphosphate aldolase (Mycobacterium tuberculosis (strain ATCC 25618 / H37Rv)) (UniProt P9WQA3); assay: M. tuberculosis aldolase activity blockers – biochemical, fluorescence, strain H37Rv, primary screen (AID 588726);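 note: 0% = vehicle and 100% = reference inhibitor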; settings: purified M. tuberculosis FBA, fluorescence read-out, at 1 µM, hits give high values
Sequence (P9WQA3 whole entry, looked up): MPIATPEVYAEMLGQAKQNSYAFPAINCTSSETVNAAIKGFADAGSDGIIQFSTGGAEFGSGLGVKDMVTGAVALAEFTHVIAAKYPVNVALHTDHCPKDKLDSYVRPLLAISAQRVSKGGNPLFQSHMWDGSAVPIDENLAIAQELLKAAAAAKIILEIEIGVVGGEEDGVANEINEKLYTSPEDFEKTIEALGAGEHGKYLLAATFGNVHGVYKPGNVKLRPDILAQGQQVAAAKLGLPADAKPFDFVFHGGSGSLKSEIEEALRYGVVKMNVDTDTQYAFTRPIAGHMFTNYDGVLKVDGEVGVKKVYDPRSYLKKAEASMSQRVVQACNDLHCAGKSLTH

Compound	inhibition
O=C(O)CCCn1c(=O)c2cccn2c2ccc(F)cc21	6.9%
CC(C)(C)NC(=O)NC(=O)COC(=O)C1(C)CC1(Cl)Cl (stereo not given)	0.89%
CC(C)N1C(=S)SC(C)(C)C1n1oc(=O)n(-c2ccc(Cl)c(Cl)c2)c1=O (stereo not given)	1.39%
CCOC(=O)N1CCC(NC(=O)c2cnn3ccccc23)CC1	30.3% (active)
Cc1ccccc1N1C(=O)C(Oc2ccc(Cl)cc2)C1CNCC1CCCO1 (stereo not given)	-3.19%
COc1ccc(CC(N)c2csc(NC(=O)Nc3ccc(C(C)C)cc3)n2)cc1 (stereo not given)	-1.36%
CC(NCCc1ccc(S(N)(=O)=O)cc1)C(=O)NCc1ccccc1 (stereo not given)	0.46%
O=S(=O)(c1ccc(Br)cc1)n1ccc2ccccc21	-4.37%
Cc1nc(SC(C)C)[nH]c(=O)c1Cc1ccccc1	0.91%
CN(C)CCCO/N=C(\c1ccccc1)c1ccncc1	-1.04%
COc1ccccc1NC(=O)C(CC(=O)O)Cc1cc(C)cc(C)c1 (stereo not given)	-0.4%
O=C(O)CSc1ccc(S(=O)(=O)N2CCCC2)cn1	-0.83%
C[C@H]1CN([C@@H](C)CO)C(=O)CCCn2nncc2CO[C@@H]1CN(C)S(=O)(=O)c1cccc(C#N)c1	1.03%
COc1ccc(CCNC(=O)Cn2c(=O)n(CC3CCCO3)c(=O)c3ccccc32)cc1OC (stereo not given)	4.02%
CC(C)c1ccc(S(=O)(=O)N2CCN(C(=O)c3ccc(N4CCCC4)c([N+](=O)[O-])c3)CC2)cc1	-2.26%
Cc1nonc1OCCn1nnnc1N	-0.1%
CN1CCc2c(sc3c2c(NCc2ccco2)nc2nnnn23)C1	37.5% (active)
CCN1CC=C2C(C#N)=C(N)C(C#N)(C#N)[C@H](c3ccoc3)[C@H]2C1	28% (active)
COc1ccc(OC)c(NC(=O)CN(Cc2ccc(Cl)cc2)S(C)(=O)=O)c1	-0.32%
O=S(=O)(c1ccccc1)c1nc(-c2ccccc2)oc1NCCCN1CCOCC1	-3.13%
CSc1c(SCc2ccccc2)cnn(Cc2ccccc2)c1=O	-0.17%
COc1ccccc1CNC(=O)Cn1c(=O)oc2cc(Cl)ccc21	-1.01%
O=C(COc1ccc2c(c1)CCC2)N1CCN(c2ccc(F)cc2)CC1	-1.29%
COc1ccc(C2c3c(C)nn(-c4ccccc4)c3NC(=O)N2c2ccccc2)cc1 (stereo not given)	-0.42%

Compound	inhibition
Cc1oc(CC(C)C)c(CN2CCCC2)c1C(=O)O	-9.07%
O=C(c1ccc(Cl)s1)N(Cc1nnc(-c2ccccc2Cl)o1)C1CC1	-1.65%
CCNC(=O)c1cccc(NC(=O)C2CC(=O)N(CCc3ccccc3)C2)c1 (stereo not given)	3.18%
N#Cc1c(C(F)(F)F)cc(-c2cccs2)nc1N1CCCCC1	11%
CCOc1ccc(C2C3=C(CCCC3=O)N(CC(=O)O)C3=C2C(=O)CCC3)cc1	39.2% (active)
CCCc1c(C)nc2scc(-c3ccc(Cl)cc3)n2c1=O	0.91%
COc1ccc2c(c1OC)C(=O)N(c1ccc(O)cc1)C2	-2.29%
O=c1[nH]c(=O)n(Cc2ccco2)c2c1C(C(F)(F)F)(C(F)(F)F)N=C(c1ccco1)N2	1.76%
C1=C(N2CCOCC2)/C(=C/c2nc3ccccc3[nH]2)CC1	14.8%
CCOc1ccccc1C1CC(c2ccc(Cl)cc2)Nc2nc(N)nn21 (stereo not given)	4.25%
CCN(CC(=O)NCc1cccs1)c1nnnn1-c1ccccc1	-0.27%
Cc1cc(C(=O)NC2CCN(Cc3ccccc3)CC2)n[nH]1	0.08%
CN(C(=O)CSc1nnc(N)s1)c1c(N)n(Cc2ccccc2)c(=O)[nH]c1=O	1.14%
COCc1cc(=O)oc2cc(NS(=O)(=O)c3ccc(C)cc3)ccc12	62.4% (active)
CCOC(=O)N1CCC(NC(=O)Cn2cc3c(n2)CCCCC3)CC1	3.04%
COc1ccc([C@H]2N[C@]3(CCCN(Cc4ccco4)C3=O)[C@H]3C(=O)N(C)C(=O)[C@@H]23)cc1	-1.27%
CCN(CC)CCCNC(=O)COc1ccc2oc3c(c2c1)CCCC3	0.55%
Cc1csc2nc(O)c(C(=O)NCCN3CCOCC3)c(=O)n12	0.68%
O=C(OCc1cn([C@@H]2C[C@H](c3ccc(Cl)cc3)N(Cc3cccs3)C[C@H]2O)nn1)c1ccccc1	0.72%
CCC(C)n1[nH]c(=O)c2c(C)cc(C)nc21 (stereo not given)	2.95%
OCC1(CO)CC2(C1)CC(CO)(CO)C2	0.01%
COC(=O)CSc1nc(C)c2ccc(OC)cc2n1	30.8% (active)
COc1ccc(C)cc1N(CC(=O)N1CCCC1)S(=O)(=O)c1ccccc1	-1.91%
CCN(C(=O)CSc1ncnc2c1cnn2-c1ccccc1)C1CCS(=O)(=O)C1 (stereo not given)	32.7% (active)

Compound	inhibition
COc1ccc2c(c1)CCc1c(C(=O)N3CCCC3)noc1-2	0.6%
CCOc1ccc(C2=CC(c3ccccc3)n3ncnc3N2)cc1 (stereo not given)	48.9% (active)
Cc1cc(C(=O)OCC(=O)N2C(C)CCCC2C)c2ccccc2n1 (stereo not given)	6.33%
COc1ccc(C2CC(c3cccs3)=NN2c2ccccc2)cc1 (stereo not given)	74% (active)
COc1cc(/C=C/C(=O)O)cc(S(=O)(=O)Nc2ccccc2C(=O)NCCc2ccccc2)c1OC	0.65%
CCCCCC(=O)Nc1ccc(S(=O)(=O)Nc2ccc(Cl)nn2)cc1	-0.48%
Nn1c(SCC(=O)NC2CCCC2)nnc1-c1ccccc1F	-0.66%
O=C(COc1ccc2c3c(c(=O)oc2c1)CCC3)NC1CCCCC1	14.8%
O=C(CSc1nc2ccccc2c(=O)n1Cc1ccc(F)cc1)NCC1CCCO1 (stereo not given)	2.15%
CCc1cc(=O)oc2c(C)c(OCC(=O)NCCN3CCOCC3)ccc12	18%
CCOC(=O)N1CCC(NC(=O)Cc2cn(C)c3ccccc23)CC1	11%
C=Cc1ccc(C(=O)N2CCCC(CCC(=O)N3CCN(c4ccccn4)CC3)C2)cc1 (stereo not given)	-0.65%
Cc1cc(NC(=O)C(C)SCC(=O)Nc2cccc(S(=O)(=O)N3CCCCCC3)c2)no1 (stereo not given)	2.17%
O=C(COC(=O)CC1CC2CCC1C2)NC(=O)NC1CCCC1 (stereo not given)	-0.01%
COc1ccc(N2CCN(C(=O)CSc3nnc4ncccn34)CC2)cc1	-2.52%
O=C(CNC(=O)c1ccccc1)NCC(=O)OCc1ccc(Cl)cc1	0.34%
Cc1oc(C(N)=O)cc1COc1ccc(C(N)=O)cc1	3.54%
O=S(=O)(Nc1ccc2[nH]ncc2c1)c1ccccc1Cl	-2.11%
O=C(NCc1ccc(F)cc1)c1cc(C2CCCCN2C(=O)C2CCCCC2)on1 (stereo not given)	-0.56%
CCOC(=O)CSc1nc(C)cc2c1C(=O)OC2	-3.48%
Cc1cc2cc3n(c2nn1)N=C(Cl)CC3	83.2% (active)
COc1ccc(-c2cn3ccc(C)cc3n2)cc1	70.2% (active)
O=C(O)CCN1C(=O)CC2(CCCCC2)C1=O	1.19%
O=C(NCCN1CCOCC1)c1cc(-c2cccs2)nc2ccccc12	67.9% (active)

Compound	inhibition
Oc1ccccc1C1=NN(c2ccccc2)C(c2ccccc2)C1 (stereo not given)	72.4% (active)
Cc1ccc(C)c(NC(=O)c2ccc(OC(=O)c3ccco3)cc2)c1	3.01%
O=C(Nc1ncc2c(n1)-c1ccccc1OC2)c1ccc(Cl)cc1	97.1% (active)
CC[C@@]1(C(=O)OC)N[C@H](CN(C)C(C)=O)[C@@H]2C(=O)N(C)C(=O)[C@@H]21	-0.4%
Cc1cc(S(=O)(=O)c2cc3ccc(O)c(C)c3oc2=O)ccc1F	72.4% (active)
C=CCn1c(N)c(C(=O)OCC(C)C)c2nc3ccccc3nc21	88.6% (active)
CC(=O)Nc1ccc(S(=O)(=O)Nc2ccc(-c3ccc4nnc(C)n4n3)cc2)cc1	-1.85%
O=C(NC1CCCC1)C(c1ccccn1)N(C(=O)c1csnn1)C1CCCC1 (stereo not given)	2.16%
O=C(c1c(F)cccc1F)N1CCN(c2ncc(Br)cn2)CC1	-0.3%
COc1cccc(C(=O)N/N=C(\C)c2cccc(NC(=O)c3ccc(F)cc3)c2)c1OC	-1.27%
NC(=O)C1CCN(C(=O)COc2ccc3c4c(c(=O)oc3c2)CCC4)CC1	30.9% (active)
COc1cc(C2C(C#N)=C(C)NC3=C2C(=O)CC(C)(C)C3)ccc1O (stereo not given)	0.13%
Cc1coc(C)c1C(=O)CC1(O)C(=O)N(C)c2ccc(Cl)cc21 (stereo not given)	-1.99%
COC(=O)c1c(C)oc2ccc(N(C(=O)Oc3ccccc3)S(=O)(=O)c3ccccc3)cc12	-6.44%
CC1CCN(S(=O)(=O)c2ccc3c(c2)n(C)c(=O)n3C)CC1	-1.94%
Cc1ccc(Cn2c(C)c3cnn(CC(=O)NCCN4CCOCC4)c(=O)c3c2C)cc1	-0.73%
C[C@H]1CN([C@@H](C)CO)C(=O)c2cc(Br)cnc2O[C@H]1CN(C)S(=O)(=O)c1cccs1	27.8% (active)
Cc1ccc(S(=O)(=O)NCc2ccc(C(=O)NC3CCC(C)CC3)cc2)cc1 (stereo not given)	-7.12%
CCCCCCc1cc2cc(-c3nnc(-c4ccccc4)o3)c(=O)oc2cc1O	4.92%
COC(=O)c1ccc(C2C(Oc3ccccc3C)C(=O)N2CCc2ccc(OC)c(OC)c2)cc1 (stereo not given)	-0.68%
COc1ccccc1NC(=O)N(O)C1(C#N)CCCCC1	1.6%
CCC(C)N(C(=O)Cn1nc(C)c([N+](=O)[O-])c1C)C1CCS(=O)(=O)C1 (stereo not given)	1.23%
N#C/C(=C/c1ccc(N2CCCCC2)o1)C(=O)NCCc1c[nH]c2ccccc12	-32.6%
